Hit rate of the full screen: of about 2,300 compounds, about 1,000 (43%) were called active. So high a share suggests a set chosen from earlier hits. This is one part of the list. Potency and affinity values are given separately. Unmarked numbers belong to inactive results. How the calls were made is not given here.
Assay: PhoP regulon inhibitor project modified counter assay, GFP fluorescence readout, dose response (AID 1985)
Details: S. Typhi, 4 h; series mostly up to 150 µM; inhibition: at the top concentration

Structure (SMILES)	inhibition
Cc1ccc(NC(=O)COc2ccccc2CNC(C)(C)CC(C)(C)C)cc1	17.6%
Cc1ccc(NC(=O)Cc2ccc(F)cc2)cc1	-1.3%
c1ccc2c(c1)C(=NC1CCCCC1)NC2=NC1CCCCC1	19.5%
Cc1cc(N2CCCCC2)c(F)cc1[N+](=O)[O-]	-27.7%
Cc1nn(-c2cc(N3CCNCC3)ccc2[N+](=O)[O-])c(=O)c2ccccc12	5.09%
CCN(CC(=O)Nc1ccc(C(=O)OC)cc1)C1CCCCC1	15.1%
Cc1ccc(N2C(=O)[C@@H]3[C@H](C2=O)[C@H]2C=CC=NN2[C@@H]3C(=O)Nc2ccc(Cl)cc2)cc1	-11.7%
COC(=O)c1cccc(C(=O)N2CCCC(CCC(=O)N(C)CCc3ccccn3)C2)c1 (centres undefined)	-17.6%
Clc1ccc2c(NCc3ccccn3)ccnc2c1	12.8%
C[C@@H](CO)NC(=O)c1ccc2c3n(nc2c1)-c1ccc(Cl)cc1CO3	17.5%
CCCCCc1nc2c(c3c1CCCC3)CCCC2	18.7%
N=C1c2ccccc2CN1c1ncccn1	-13.2%
CCCN1CCC(NCc2cn(C)nc2-c2ccc(Oc3ccccc3)cc2)CC1	20.2%
CN(C)CCNC(=O)/C(=C/c1ccc(-c2ccc(Cl)cc2)o1)NC(=O)c1ccccc1	25.4%
CN(C)CCCNC(=O)c1ccc(-c2nc(-c3ccc(Cl)cc3)cs2)cc1	28%
O=C(N/N=C/c1ccc(-c2ccc(Br)cc2)o1)c1ccc2c(c1)OCO2	28.8%
CCOC(=O)COn1c(=O)c(-c2cccs2)[n+]([O-])c2ccccc21	21.9%
O=C(O)C1CCCCC1C(=O)NCCc1ccncc1 (centres undefined)	-26.7%
C#CCOCCOCCOCCNc1nc(N2CCN(C(=O)CCCCCCCCCCNC(=O)[C@@H](CCSC)n3cc(CCO)nn3)CC2)nc(N2CCN(C(=O)CCCCCCCCCCNC(=O)[C@H]([C@@H](C)CC)n3cc(CCCCN=C(N)N)nn3)CC2)n1	-37.3%
Cn1c(=O)c2c(nc(Br)n2CCSc2nc3ccccc3o2)n(C)c1=O	-14.5%
CC(=O)c1cccc(CN2CCN(C3CCCC3)C(CCO)C2)c1 (centres undefined)	-5.89%
Cc1ccc(S(=O)(=O)NC(C)(C)CSc2nnc(N)s2)cc1	-30.3%

Structure (SMILES)	inhibition
CCc1ccccc1NC(=S)N(Cc1cccc(C)c1)c1cccnc1	-7.68%
CN1CCN(C(=O)c2cc(-c3cccc(Cl)c3)on2)CC1	5.44%
CC1(C)CC(N2CCN(C(c3ccccc3)c3ccccc3)CC2)=CC(=[N+]2CCCCC2)C1	17.4%
CCn1c(-c2cccc(Br)c2)n[nH]c1=S	11.6%
CC(=O)c1sc2nc(=O)c(C)nn2c1C	-12.1%
Cc1ccc(C(=O)N2C(=S)C(c3ccc(F)cc3)=NC23CCN(C)CC3)cc1	10.3%
COc1ccc(N=Cc2c(O)n(CC3CCCO3)c(=O)[nH]c2=O)cc1 (centres undefined)	-0.83%
CC(=O)c1c(C)nc(-c2cccc([N+](=O)[O-])c2)n1O	-7.51%
COc1cc(C)nc(N2CCCC(C(=O)NCC(C)C)C2)n1 (centres undefined)	6.1%
O=C(C[n+]1cc(-c2ccc(Cl)cc2)n2c1CCC2)N1c2ccccc2Sc2ccccc21	33.5%
CCOC(=O)C1CCCN(C/C(O)=C(\C#N)c2nc(-c3ccccc3)cs2)C1 (centres undefined)	-20.3%
O=C(O)c1csc(-c2ccc(Cl)cc2)n1	36.8%
Cc1ccc(-c2csc(NC(=O)C[n+]3cc(-c4ccccc4)n4c3CCC4)n2)cc1	-33.3%
CC(=O)N(CCC1(c2ccc(C)cc2)CCOC(C(C)C)C1)Cc1ccco1 (centres undefined)	18.1%
Cc1cccc(/C(N)=N/OC(=O)N2CCOCC2)c1	25.3%
CCOC(=O)C1CCN(Cc2nc(-c3ccc(OC)c(OC)c3)no2)CC1	-15.2%
CC(=O)c1ccc(NC(=O)CN2CCCCCC2)cc1	15.7%
O=C(Cn1[nH]c(=O)c2ccccc2c1=O)Nc1ccc(-c2nnc3n2CCCCC3)cc1	10.1%
COC(=O)c1ccc(CSc2ccc3nnc(-c4ccc(OC)c(OC)c4)n3n2)o1	-11.5%
COc1ccc(S(=O)(=O)NCCSCc2ccco2)cc1Cl	12.5%
CCN1CCCC1Cn1cnc2c([nH]c3ccc(Cl)cc32)c1=O (centres undefined)	26.1%
Clc1ccc(CONc2ncnc3nonc23)c(Cl)c1	12.7%

Structure (SMILES)	inhibition
CCCCCCCCn1ccc(=N)cc1	15.6%
O=c1c2ccccc2nc(-c2ccoc2)n1CCc1ccccc1	18.5%
O=C(On1c(-c2ccccc2)nc2ccccc2c1=O)c1ccco1	25.2%
CCC(O)CNc1nc(SC)nc2sc3c(c12)CCN(C)C3 (centres undefined)	6.31%
CN1C(=O)C2(Nc3ccccc3-c3nc4ccccc4n32)c2ccccc21 (centres undefined)	3.48%
O=C(N/N=C\c1cccc([N+](=O)[O-])c1O)C1COc2ccccc2O1 (centres undefined)	-26.6%
CCCCCN1C(=O)/C(=C/c2c(N3CCc4ccccc4C3)nc3ccccn3c2=O)SC1=S	-12.8%
COc1cccc2cc(C(=O)Nc3ccccc3C)/c(=N/O)oc12	-16.5%
C/C(=N\NC(=O)c1c(Br)c(C)nn1C)c1ccc(NC(=O)c2ccoc2C)cc1	5.71%
CCN(CC)Cc1c(C(=O)N/N=C/c2cccs2)nnn1-c1nonc1N	28.9%
Clc1ccc(N/N=C/c2cccs2)nn1	7.58%
Cn1cc(C(=O)N/N=C/C(Br)=C/c2ccccc2)ccc1=O	4.35%
Cc1ccnc(NC(=O)CCC(=O)N(CC(=O)NC2CCCCC2)C2CCCC2)c1	-5.33%
COC(=O)C1C(=O)C2=C(CC1C)Nc1ccccc1NC2c1ccc(C)s1 (centres undefined)	-5.97%
CC(C(=O)NC1CCCCC1)N1CCN(C)CC1 (centres undefined)	-31.5%
CN(C)c1nnnn1-c1ccc(Oc2ccccc2)cc1	24.8%
COC(=O)c1sccc1NC(=S)NCc1ccc(Cl)cc1	-3.82%
CC1CCN(C(=O)CSc2nnc(Cc3cc(=O)[nH]c(=O)[nH]3)n2-c2ccc(Cl)cc2)CC1	17.4%
Cn1nnnc1SCC(=O)Nc1ccccc1-c1ccccc1	9.74%
CCOc1cc(S(=O)(=O)N2CCN(CC)CC2)ccc1Cl	-5.49%
Cc1cc(C)n2nc(SCn3nnc4ccccc4c3=O)nc2n1	11.8%
Cc1ccc2cc(CN(Cc3ccc(F)cc3)Cc3nnnn3C3CCCC3)c(=O)[nH]c2c1	-28%

Structure (SMILES)	inhibition
CCCCCCNC1=NCCS1	31.9%
CCCCCCCCC1=NCCc2c1[nH]c1ccccc21	-11%
COc1ccc(-n2ncc3c(NCc4ccccn4)ncnc32)cc1	-9.74%
CN(C)CCSc1nnc2[nH]c3ccccc3c2n1	-3.67%
CC1=C([N+](=O)[O-])C(c2cccc(Br)c2)C2=C(N1)c1ccccc1C2=O (centres undefined)	20.7%
O=C(O)C1Cc2ccccc2CN1S(=O)(=O)c1ccc2ccccc2c1 (centres undefined)	-7.48%
CC(=O)c1c(C)[nH]c(C(=O)CSc2nnc(-c3ccc(Cl)cc3)n2CC2CCCO2)c1C (centres undefined)	0.08%
O=C(CSc1nc2ncc(Cl)cc2[nH]1)NCC(=O)Nc1ccc(F)c(F)c1F	4.94%
CC1(C)CC(N2CCN(c3ccccc3)CC2)=CC(=[N+]2CCCC2)C1	8.5%
CCCCCCC(=O)N(O)C1CC(=O)N(Cc2ccccc2)C1=O (centres undefined)	6.46%
Cc1ccc(OCC(O)Cn2c(N)nc3c2c(=O)n(C)c(=O)n3C)cc1 (centres undefined)	-6.08%
C=CCn1c(C)c(C(C)=O)c(N2CCCC2)nc1=S	15.9%
CCOC(=O)C1=C(C(C)=O)C(c2cccnc2)C(C#N)=C(N)O1 (centres undefined)	3.6%
COc1ccc(CN2CCSCC2)cc1C	17.3%
Cc1ccc(NC(=O)CN(C)C(=O)Cn2ccsc2=N)cc1	9.59%
CC(C)NC(=O)c1cc(-c2ccc(Br)cc2)on1	2.62%
Cc1ccccc1-c1ncc(CN2CCN(C3CCCC3)C(CCO)C2)cn1 (centres undefined)	9.03%
Nc1nc2n(n1)C(c1ccco1)CC(c1ccc(Cl)c(Cl)c1)N2 (centres undefined)	-11.5%
COc1ccc(NS(=O)(=O)c2cccc(NC(=O)c3ccccn3)c2)cc1	1.48%
CC(=O)Nc1cc(-c2ccc(Cl)cc2)[nH]n1	-11.4%
O=C(NC(=C(Cl)Cl)S(=O)(=O)c1ccc(Cl)cc1)c1ccccc1	-3.98%
CCN(CC)CCNC(=O)c1cccc(NC(=O)C(=O)c2cc(Br)ccc2NC(C)=O)c1	15%

Structure (SMILES)	inhibition
CCCCCCCCCCCCC/C=C/[C@@H](O)[C@@H](N)CO	21.2%
COc1ccc(OC)c(S(=O)(=O)N2CCC(C(=O)NCCc3ccc(OC)c(OC)c3)CC2)c1	-3.61%
Cc1nnc(SCc2cnc(-c3ccc(C(C)C)cc3)s2)n1C	34.8%
O=C(C[n+]1cc(-c2ccccc2)n2c1CCC2)c1cccs1	18.7%
Cc1ccc(-n2c(Cc3noc4ccccc34)n[nH]c2=S)cc1	2.98%
CCc1nnc(NS(=O)(=O)c2ccc(NC(=S)NC(=O)/C=C/c3ccc([N+](=O)[O-])cc3)cc2)s1	-7.82%
CCN(CC)CCCNC(=O)c1c(O)c2c([nH]c1=O)CCCC2	6.8%
CCSc1nc(C)cc(C)c1S(=O)(=O)c1ccccc1C	-0.26%
O=c1ccn(CCc2c[nH]c3ccccc23)c2c1CCCC2	-12.7%
Nc1cccc2c(=O)c3ccccc3[nH]c12	16.4%
Cc1[nH]c2ccccc2c1/C=C/c1nc2ccccc2c(=O)[nH]1	15.8%
Cc1ccc2[nH]c(C(=O)O)c(NC(=O)CN3CCN(c4cccc(C)c4C)CC3)c2c1	36.2%
CC1CCC[C@H](O)CCCCCc2cc(O)cc(O)c2C(=O)O1 (some centres undefined)	-28.5%
O=C(O)c1ccc(S(=O)(=O)NC2CC2)cc1	25%
c1cc2c(cc1C1CCCCC1)c1c3n2CCN=C3CCC1	-16.8%
CC1(C)CC(=O)C(C=NCC2CCN(C(=O)Cc3ccccc3)CC2)=C(O)C1	6.03%
O=C(CSc1ncc(-c2ccc(F)cc2)[nH]1)NCc1ccco1	-32.3%
COc1ccccc1Nc1nc(NCc2ccco2)c2ccccc2n1	21.9%
c1ccc(CN2CCN(c3nc(NCc4ccco4)c4ccccc4n3)CC2)cc1	20.6%
O=C(CSc1nc2c(c(=O)n1-c1ccc(F)cc1)SCC2)NCc1ccco1	-0.95%
CC(C)(C)c1nc(SCC(=O)NCc2ccco2)c2ccccc2n1	-7.41%

From PubChem BioAssay AID1985 (Southern Research Specialized Biocontainment Screening …, 2009)
